High-throughput results: PubChem, National Center for Advancing Translational Sciences (NCATS)
Methyltransferases = Primary Screen for Target Class Profiling of Small Molecule Inhibitors of Methyltransferases. purified enzyme, MTase-Glo SAH luminescence; stronger effect = lower value. calls only at 40 µM. 25,000 compounds, 3.9% hits; call rule not given here
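Each enzyme was reacted with SAM and its substrate, with compounds tested once at 40 uM; SAH formed was read by MTase-Glo luminescence.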
MTase-Glo counter = counter-screen for methyltransferase inhibitors: coupling enzymes without methyltransferase | MTase-Glo coupled enzymes, SAH conversion luminescence, no MTase | Potency, µM (highest dose often 57.3 µM), for inactives: at the top dose activity change, negative = inhibition, most hits filed as inhibitors | 180 compounds, 6% hits | shares compounds with Methyltransferases; active = well fitted inhibition curve with a large enough effect; also: potency is read from the fitted curve at half-maximal effect
* hit, by the source's call; i = inactive; + = active, no number; [ ] = dose if it differs, or a comment. The sample as a whole holds a higher share of hits than the screen did. % is scaled to controls: 0 for no effect and ±100 for the full control effect.

SMILES	Methyltransferases	others
CCCn1c(C)cnc1CC1CCN(C(=O)NCc2ccc(OC)cc2)C1 (configuration not stated)	+	MTase-Glo counter=-4%
COc1ccc(N(C)c2nc(C)nc3ccccc23)cc1	i
CCN1C(=O)c2cc(C(=O)NCCCN3CCN(C)CC3)nn2CC1(C)C(=O)NC1CCCC1 (configuration not stated)	i
Cc1ccccc1Cn1nc2n(C(C)C)c(=O)c3ccc(C(=O)NCC(C)C)cc3n2c1=O	i
O=C(OCc1ccccc1)N1CCOCC12CCN(Cc1c[nH]c3ccccc13)CC2	+	MTase-Glo counter=3%[85.7 µM]
CCc1ccccc1NC(=O)Cn1nc2n(CC(C)C)c(=O)c3ccc(C(=O)NCC(C)C)cc3n2c1=O	i
CCN(CCCNC(=O)CCc1nnc2n(CC(C)C)c(=O)c3ccccc3n12)c1cccc(C)c1	i
CC(C)CC(=O)O[C@@H]1OC=C(CO[C@@H]2O[C@H](CO[C@@H]3O[C@H](CO)[C@@H](O)[C@H](O)[C@H]3O)[C@@H](O)[C@H](O)[C@H]2O)[C@H]2C[C@H](O)[C@@H](CO)[C@@H]12	i
Cc1ccc(CN2C(=O)c3cc4occc4n3CC2(C)C(=O)NC2CCCCC2C)cc1 (configuration not stated)	i
COc1cc(C(O)C2COC(c3ccc(OC4OC(CO)C(O)C(O)C4O)c(OC)c3)C2CO)ccc1O (configuration not stated)	i
COc1ccc(-c2nnc(-c3ccc(Cl)c(S(=O)(=O)N4CCCCCC4)c3)o2)cc1	i
Cc1ccccc1-c1[nH]nc2ncc(-c3c(C)noc3C)nc12	+	MTase-Glo counter=-4%[85.7 µM]
CCCn1c(=O)c2ccc(C(=O)NC3CCCCC3)cc2n2c(=O)n(CC(=O)c3cccc(OC)c3)nc12	i
Cc1ccc(N2C(=O)c3cc4ccccc4n3CC2(C)C(=O)NCCC(C)C)c(C)c1 (configuration not stated)	i
COc1ccc(CNC(=O)c2cnc3c(c2)N(C(=O)CCc2ccccc2)CCC3)cc1OC	i
COc1ccc(CNc2cc3c(cn2)CN(C)CCN3)cc1OC	+	MTase-Glo counter=0%[85.7 µM]
Cn1ccc2c(C(=O)NCCc3cnc[nH]3)nc(-c3ccc(N4CCOCC4)cc3)cc21	+	MTase-Glo counter=2%[85.7 µM]
CC(C)CCn1c(=O)c2ccc(C(=O)NC(C)C)cc2n2c(=O)n(CC(=O)c3ccccc3)nc12	i
CC(C)CCN1C(=O)c2c(-n3cccc3)c3cc(F)ccc3n2CC1(C)C(=O)NC1CCCCCC1 (configuration not stated)	i
CC1(C(=O)NC2CCCCC2)Cn2c(nc3ccccc32)C(=O)N1Cc1ccc2c(c1)OCO2 (configuration not stated)	i
COC(=O)c1cc2n(n1)CC(C)(C(=O)NC1CCCCCC1)N(Cc1ccc(OC)cc1OC)C2=O (configuration not stated)	i
COc1cc(C(=O)OCC2=CCC3C(C(=O)O)=COC(O[C@@H]4O[C@H](CO)[C@@H](O)[C@H](O)[C@H]4O)C23)ccc1O (some centres not stated)	i
CCN1C(=O)c2c(C(=O)NCCc3ccc(OC)cc3OC)ncn2CC1(C)C(=O)NC1CCCC1 (configuration not stated)	i
Cn1c(COc2cccc(CN3CCCC3)c2Cl)nnc1C1CC(N)C1 (configuration not stated)	+	MTase-Glo counter=-5%
CCOc1ccccc1CNC(=O)C(C)n1ccc2cc(S(=O)(=O)N3CCCCC3)ccc21 (configuration not stated)	i
SMILES	Methyltransferases	others
CNC(=O)[C@@H]1CN(S(=O)(=O)C(C)C)C[C@H]1c1n[nH]c(C)n1	i
COc1ccc2cc3n(c2c1)CC(C)(C(=O)NCC1CCCO1)N(Cc1ccccc1)C3=O (configuration not stated)	i
O=C1CN(Cc2cccc(Cl)c2)S(=O)(=O)c2ccccc2N1Cc1ccc(Cl)cc1	i
COc1ccc(OC)c(S(=O)(=O)N2CCC3(CC2)C(OC)C(=O)N3CC2CC2)c1 (configuration not stated)	i
CN1CCC(N2C[C@@H]3C[C@H]2C(=O)N(CC2CC2)c2ccccc2O3)CC1	+	MTase-Glo counter=-5%[85.7 µM]
CCN1Cc2ccccc2N(CC(O)Cc2ccccc2)CCC1=O (configuration not stated)	i
CC(C)Cn1c(=O)c2ccccc2n2c(SCC(=O)N3CCN(c4ccc(F)cc4)CC3)nnc12	i
O=C(Cn1c(=O)n2nc(-c3ccccc3)nc2c2ccccc21)N1CCN(c2ccccc2F)CC1	i
Cc1cnc(C2CCOCC2)n1C1CCCN(S(=O)(=O)c2ccccc2)C1 (configuration not stated)	i
CCC(C)NC(=O)CSc1nnc2n(CC(C)C)c(=O)c3ccccc3n12 (configuration not stated)	i
COc1ccc(S(=O)(=O)NC[C@H]2Cn3c(-c4ccc(Cl)cc4)cnc3CO2)cc1	+	MTase-Glo counter=-2%[85.7 µM]
CC(=O)NC1CC2(CCN(Cc3ccc(O)cc3)CC2)c2ccccc21 (configuration not stated)	+	MTase-Glo counter=2%
CCCn1c(=O)c2ccc(C(=O)NC3CCCCC3)cc2n2c(SCc3ccccc3)nnc12	i
COc1ccccc1CNC(=O)CCc1nnc2n(CCc3ccccc3)c(=O)c3ccccc3n12	i
CC1CCN(CCCNC(=O)C2CCc3sc(C(=O)N4CCCC4)cc3C2)CC1 (configuration not stated)	+	MTase-Glo counter=-2%
Cc1ccc(Cn2c(=O)c3ccccc3n3c(CCC(=O)N4CCN(c5cccc(C)c5C)CC4)nnc23)cc1	i
C=C1C(=O)OC2CC(COC(=O)C(C)C)=C(C(C)CCCOC(C)=O)[C@@H](OC(C)=O)C12 (some centres not stated)	i
Cc1ccc(CN2C(=O)c3cc(-c4cccs4)nn3CC2(C)C(=O)NC2CCCCC2)cc1 (configuration not stated)	i
COc1ccc(-c2cc(C(=O)NCc3cccnc3)c3c(c2)N(C)CCO3)cc1OC	+	MTase-Glo counter=5%[85.7 µM]
C[C@@H](OC(=O)/C=C/c1ccc(O)cc1)C1=C[C@]2(C=C[C@@H]3C(C(=O)O)=CO[C@@H](O[C@@H]4O[C@H](CO[C@@H]5O[C@H](CO)[C@@H](O)[C@H](O)[C@H]5O)[C@@H](O)[C@H](O)[C@H]4O)[C@@H]32)OC1=O	i
CCCN1C(=O)c2c(C(=O)NCc3cccc(OC)c3)ncn2CC1(C)C(=O)NCCC(C)C (configuration not stated)	i
Nc1nc(NCc2ccc(N3CCCC3=O)cc2)cc(C2CC(O)C2)n1 (configuration not stated)	i
C=C1C(=O)O[C@@H]2[C@H]3C(C)=CC(=O)C3=C(C)CC[C@@H]12	i
NC1(C(=O)O)CCCCC1	i
Cc1cc2[nH]c(=O)[nH]c2cc1S(=O)(=O)Nc1cccc(Cl)c1	i
COc1ccc(OC)c(CN2C(=O)c3cc4ccccc4n3CC2(C)C(=O)NCCC(C)C)c1 (configuration not stated)	i
COc1cccc(NS(=O)(=O)c2cc3c(cc2C)n(C)c(=O)n3C)c1	i
CC1(C(=O)NC2CCCCCC2)Cn2c(cc3occc32)C(=O)N1CCN1CCCC1 (configuration not stated)	i
COc1ccc2cc3n(c2c1)CC(C)(C(=O)NC1CCCCC1)N(C1CCCCCC1)C3=O (configuration not stated)	i
